Experimental data: PubChem BioAssay (NCATS)
Inconclusive results are not listed. The source made the active and inactive calls. Calls follow the shape of the dose curve; as a rule, active = well fitted curve in the direction sought with a large enough effect; inconclusive = small, poorly fitted or top-dose-only effect, or another doubt; inactive = no such curve, though single readings can be large; an effect the other way counts as inactive or inconclusive.

What was measured:
[1] = OV-SAHO Cancer Cell Toxicity qHTS against the NCATS CANVASS Library (AID 1347348); details: OV-SAHO viability, CellTiter-Glo luminescence, 72 h; series mostly up to 38.3 µM; also: nearly all actives have a fitted effect of over 55% in size
Summary of the method: (§1)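 In this cytotoxicity screen, 1000 cells per well rested 4 hours, then received compound (11 concentrations) for a 72-hour incubation; an ATP-dependent luminescent signal (CellTiter-Glo) was the endpoint.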

[2] = SW1088 Cancer Cell Toxicity qHTS against the NCATS CANVASS Library (AID 1347350); details: SW1088 viability, CellTiter-Glo luminescence, 72 h; series mostly up to 38.3 µM; also: nearly all actives have a fitted effect of over 75% in size
Summary of the method: as §1

[3] = U-118MG Cancer Cell Toxicity qHTS against the NCATS CANVASS Library (AID 1347351); details: U-118MG viability, CellTiter-Glo luminescence, 72 h; series mostly up to 38.3 µM
Summary of the method: as §1

[4] = COV-362 Cancer Cell Toxicity qHTS against the NCATS CANVASS Library (AID 1347352); details: COV-362 viability, CellTiter-Glo luminescence, 72 h; series mostly up to 38.3 µM
Summary of the method: (§2)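 Cells at 1000/well were given compound 4 h after plating in an 11-point series. Viability was read by CellTiter-Glo luminescence after 72 h at 37 degrees C.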

[5] = A2780 Cisplatin Sensitive Ovarian Cancer Cell Toxicity qHTS against the NCATS CANVASS Library (AID 1347353); details: A2780 ovarian cancer viability, ATPLite luminescence, 72 h; series mostly up to 46.1 µM; also: nearly all actives have a fitted effect of over 60% in size
Summary of the method: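 A2780 cells, 750/well, settled 4 h at 37 °C, then treated with an 11-point compound series for 72 h. Viability was read as ATPLite luminescence after 10 min at room temperature, with bortezomib as control.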

[6] = UWB1.289-WTBRCA1 Cancer Cell Toxicity qHTS against the NCATS CANVASS Library (AID 1347354); details: UWB1.289-WTBRCA1 viability, CellTiter-Glo luminescence, 72 h; series mostly up to 38.3 µM
Summary of the method: as §2

[7] = HEK-293 Cancer Cell Toxicity qHTS against the NCATS CANVASS Library (AID 1347355); details: HEK-293 viability, CellTiter-Glo luminescence, 72 h; series mostly up to 46.1 µM; also: nearly all actives have a fitted effect of over 65% in size
Summary of the method: as §2

[8] = HPAF-II 24hr Apoptosis Induction qHTS against the NCATS CANVASS Library (AID 1347356); details: HPAF-II caspase-3/7 Caspase-Glo luminescence; series mostly up to 46.1 µM
Summary of the method: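 HPAF-II cells (500/well) exposed to compounds in 11-point series for 24 h at 37 degrees C; caspase-3/7 activity read by Caspase-Glo luminescence after 15 min at room temperature. Doxorubicin titration as control.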

[9] = HEK293 18hr Apoptosis Induction qHTS against the NCATS CANVASS Library (AID 1347357); details: HEK293 caspase-3/7 Caspase-Glo luminescence; series mostly up to 46.1 µM
Summary of the method: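 Cells seeded at 500/well in DMEM + 10% FBS. Compounds pinned, 11 concentrations. 18 h, 37 degrees C/5% CO2. Caspase-Glo 3/7 added, 15 min RT dark, luminescence read.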

[10] = HPAF-II 12hr Apoptosis Induction qHTS against the NCATS CANVASS Library (AID 1347358); details: HPAF-II caspase-3/7 Caspase-Glo luminescence; series mostly up to 46.1 µM
Summary of the method: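 HPAF-II cells, 500/well in DMEM + 10% FBS, exposed 12 hours at 37 degrees C to compound (11-point). Caspase-Glo 3/7 added for 15 min at room temperature; luminescence reflects caspase-3/7 activity.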

[11] = HEK293 24hr Apoptosis Induction qHTS against the NCATS CANVASS Library (AID 1347359); details: HEK293 caspase-3/7 activation, Caspase-Glo luminescence; series mostly up to 46.1 µM
Summary of the method: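 Caspase-3/7 activation measured as luminescence from the DEVD-based Caspase-Glo reagent, 15 min at room temperature, following 24-hour compound treatment of HEK293 cells.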

[12] = HPAF-II 18hr Apoptosis Induction qHTS against the NCATS CANVASS Library (AID 1347360); details: HPAF-II caspase-3/7 luminescence; series mostly up to 46.1 µM
Summary of the method: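 Seed HPAF-II cells at 500/well in DMEM + 10% FBS, pin-transfer compounds, incubate 18 hours at 37 degrees C/5% CO2, add Caspase-Glo 3/7 reagent, wait 15 min, read luminescence.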

[13] = HEK293 12hr Apoptosis Induction qHTS against the NCATS CANVASS Library (AID 1347361); details: HEK293 caspase-3/7 Caspase-Glo luminescence; series mostly up to 46.1 µM
Summary of the method: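 Cells are seeded, dosed with an 11-point compound series and incubated 12 hours. Caspase-3/7 activity is detected by luminescent DEVD-substrate reagent after 15 minutes at room temperature.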

[14] = system: NAD(P)H diaphorase (Clostridium kluyveri); test: Diaphorse counterscreen qHTS: Assay Interference Panel against the NCATS CANVASS Library (AID 1347362); details: Diaphorase enzyme, resazurin to resorufin fluorescence; series mostly up to 57.5 µM
Summary of the method: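 Counterscreen for coupling-enzyme interference: resorufin fluorescence from resazurin/NADH turnover, read after 5 min at room temperature. Compounds were tested over an 11-point series after 15 min dark preincubation with diaphorase in PBS-Tween.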

[15] = biological target: Luciferin 4-monooxygenase (Photinus pyralis) (UniProt P08659); test: Firefly luciferase counterscreen qHTS: Assay Interference Panel against the NCATS CANVASS Library (AID 1347363); details: purified firefly luciferase, luminescence inhibition, 5 min; series mostly up to 57.5 µM
Summary of the method: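 Luminescence inhibition readout: compounds (11-point qHTS) sat 15 min at room temperature with substrate mix (0.013 mM luciferin and ATP), then firefly luciferase was added and signal read 5 min later.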

[16] = KB-8-5-11 Cancer Cell Toxicity qHTS against the NCATS CANVASS Library (AID 1347364); details: KB-8-5-11 MDR cells viability, CellTiter-Glo, 72 h; series mostly up to 46.1 µM; also: nearly all actives have a fitted effect of over 75% in size
Summary of the method: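 KB-8-5-11 cells, 500/well in DMEM + 10% FBS, given compounds in an 11-point series. Incubated 72 h at 37 °C. Viability by CellTiter-Glo luminescence. Confirmation also run with 1 uM tariquidar.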

[17] = SDT Cancer Cell Toxicity qHTS against the NCATS CANVASS Library (AID 1347365); details: SDT dog glioma viability, ATP luminescence, 72 h; series mostly up to 46.1 µM; also: nearly all actives have a fitted effect of over 60% in size
Summary of the method: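 SDT dog glioma cells (500/well) exposed to an 11-point compound series for 72 hr at 37C, 5% CO2. Cytotoxicity read as ATP content by CellTiterGlo luminescence; bortezomib titration as control.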

[18] = KB-3-1 Cancer Cell Toxicity qHTS against the NCATS CANVASS Library (AID 1347366); details: KB-3-1 viability, CellTiter-Glo luminescence, 72 h; series mostly up to 46.1 µM; also: nearly all actives have a fitted effect of over 75% in size
Summary of the method: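 Luminescence from CellTiter-Glo (10 min, room temperature) measured KB-3-1 viability after 72 hr compound exposure at 37C. Cells were seeded at 500/well and tested in an 11-point series.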

[19] = qHTS for ATAD5 Agonist screened against the NCATS CANVASS Library (AID 1347367); details: HEK293T ATAD5-luciferase reporter, luminescence, 16 h; series mostly up to 46.1 µM;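 also: luciferase reporter driven by ATAD5 which rises upon DNA damage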
Summary of the method: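 HEK293T-ATAD5 luc reporter; 2000 cells/well; 5hr settle; cpd 11-pt qHTS; 16hr 37C 5% CO2 dark; viability by CellTiter-Fluor (AFC fluorescence); then luciferase luminescence, 30min RT.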

[20] = G06 Cancer Cell Toxicity qHTS against the NCATS CANVASS Library (AID 1347368); details: G06 dog glioma cells, viability ATP luminescence, 72 h; series mostly up to 46.1 µM; also: nearly all actives have a fitted effect of over 60% in size
Summary of the method: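 G06 dog glioma cells, 500 per well, exposed 72 hr at 37C, 5% CO2 to compounds in an 11-point series. Cytotoxicity read as ATP content by CellTiterGlo luminescence.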

Measured: outcome

Sequence of Luciferin 4-monooxygenase (Photinus pyralis) (P08659 whole entry, looked up): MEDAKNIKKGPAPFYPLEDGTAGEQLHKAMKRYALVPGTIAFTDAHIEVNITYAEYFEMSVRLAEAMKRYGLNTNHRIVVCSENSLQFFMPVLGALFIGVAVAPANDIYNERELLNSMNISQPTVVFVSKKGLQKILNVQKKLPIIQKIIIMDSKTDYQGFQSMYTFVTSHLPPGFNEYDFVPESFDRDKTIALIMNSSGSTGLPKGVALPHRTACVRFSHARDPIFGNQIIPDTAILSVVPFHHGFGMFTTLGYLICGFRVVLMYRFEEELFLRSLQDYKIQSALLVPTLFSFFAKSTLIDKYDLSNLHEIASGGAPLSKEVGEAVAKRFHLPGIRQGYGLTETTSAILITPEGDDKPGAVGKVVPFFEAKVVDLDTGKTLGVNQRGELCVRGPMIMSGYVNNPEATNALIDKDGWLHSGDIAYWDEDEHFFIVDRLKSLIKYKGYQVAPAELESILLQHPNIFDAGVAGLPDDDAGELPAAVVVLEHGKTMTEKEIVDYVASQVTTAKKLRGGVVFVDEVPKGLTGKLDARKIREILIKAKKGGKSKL

C/C=C/C=C/C(CC(=O)O)Nc1ccc(C=O)cc1 (stereo not given)
inactive: all assays above

CC1=C2C(=O)O[C@@H](c3ccoc3)[C@]2(C)CCC1
inactive: all assays above
